Values joined by “and” are separate entries in the source; they are usually repeats but may differ in a detail not shown here. Identical values can stand only once. Inconclusive results are not listed. Some compounds were tested as several samples or in several runs, with calls that do not always agree. Active and inactive are the calls of the source. The calls were made as follows: active = hit-call score of the fitted dose curve at least 0.9, where 1 is the maximum; inconclusive = response in the unintended direction; inactive = score below 0.9.
How the values were obtained:
[1] = target: mouse Peroxisome Proliferator-activated Receptor gamma (PPARg), Pparg (gene 19016) (UniProt P37238); experiment: ATG_mPPARg_XSP1: Attagene TRANS-FACTORIAL Multi-Species (XSP1) HepG2 Assay for mouse Peroxisome Proliferator-activated Receptor gamma (PPARg) (AID 2283802)
Chain of mouse Peroxisome Proliferator-activated Receptor gamma (PPARg), Pparg (gene 19016) (P37238 whole entry, looked up, the tested form may be a part): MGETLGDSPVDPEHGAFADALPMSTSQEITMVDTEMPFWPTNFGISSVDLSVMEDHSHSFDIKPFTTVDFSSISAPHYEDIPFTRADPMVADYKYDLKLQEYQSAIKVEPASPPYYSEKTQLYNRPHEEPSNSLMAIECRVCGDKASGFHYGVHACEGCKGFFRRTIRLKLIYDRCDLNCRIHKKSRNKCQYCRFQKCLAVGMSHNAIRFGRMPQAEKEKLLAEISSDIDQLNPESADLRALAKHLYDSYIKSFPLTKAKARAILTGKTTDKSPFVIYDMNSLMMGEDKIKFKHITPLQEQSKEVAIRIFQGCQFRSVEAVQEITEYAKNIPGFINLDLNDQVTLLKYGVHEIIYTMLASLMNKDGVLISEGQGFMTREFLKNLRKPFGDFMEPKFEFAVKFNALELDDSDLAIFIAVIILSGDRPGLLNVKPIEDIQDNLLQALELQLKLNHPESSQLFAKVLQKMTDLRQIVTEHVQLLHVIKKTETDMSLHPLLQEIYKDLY
Procedure, shortened: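 Readout is reporter mRNA induction, measured by RT-PCR with 6-FAM labelling, HpaI digestion and capillary electrophoresis, 24 h post-dose relative to DMSO. Transient multi-reporter transfection of human HepG2 with mouse PPARg–GAL4 fusion; 3 nM 6-alpha-fluorotestosterone included.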

[2] = target: Nuclear receptor subfamily 1 group I member 2 (Mus musculus) (UniProt O54915); experiment: ATG_mPXR_XSP1: Attagene TRANS-FACTORIAL Multi-Species (XSP1) HepG2 Assay for mouse Pregnane X Receptor (PXR) (AID 2283803)
Chain of Nuclear receptor subfamily 1 group I member 2 (Mus musculus) (O54915 whole entry, looked up, the tested form may be a part): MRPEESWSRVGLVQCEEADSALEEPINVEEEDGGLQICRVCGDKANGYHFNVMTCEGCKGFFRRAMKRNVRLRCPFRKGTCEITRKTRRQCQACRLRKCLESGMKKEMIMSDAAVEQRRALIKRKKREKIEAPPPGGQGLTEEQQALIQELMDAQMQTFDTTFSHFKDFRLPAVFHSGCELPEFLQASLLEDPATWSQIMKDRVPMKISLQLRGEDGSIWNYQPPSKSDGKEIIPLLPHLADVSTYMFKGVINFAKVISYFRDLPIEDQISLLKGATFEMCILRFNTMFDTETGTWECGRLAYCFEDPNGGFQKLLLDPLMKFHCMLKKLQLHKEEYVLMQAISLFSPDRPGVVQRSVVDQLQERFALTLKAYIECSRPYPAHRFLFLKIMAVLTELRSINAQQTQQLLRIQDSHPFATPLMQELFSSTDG
Procedure, shortened: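 Transiently transfected HepG2 cells expressing a receptor-Gal4 chimera drive a GAL4-UAS reporter; 3 nM 6-alpha-fluorotestosterone included. Reporter mRNA read 24 h post-dose by RT-PCR and capillary electrophoresis; gain of signal relative to DMSO.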

[3] = target: frog Thyroid hormone Receptor alpha (TRa), thra-a (gene 397942) (UniProt P15204); experiment: ATG_frTRa_XSP1: Attagene TRANS-FACTORIAL Multi-Species (XSP1) HepG2 Assay for frog Thyroid hormone Receptor alpha (TRa) (AID 2283804)
Chain of frog Thyroid hormone Receptor alpha (TRa), thra-a (gene 397942) (P15204 whole entry, looked up, the tested form may be a part): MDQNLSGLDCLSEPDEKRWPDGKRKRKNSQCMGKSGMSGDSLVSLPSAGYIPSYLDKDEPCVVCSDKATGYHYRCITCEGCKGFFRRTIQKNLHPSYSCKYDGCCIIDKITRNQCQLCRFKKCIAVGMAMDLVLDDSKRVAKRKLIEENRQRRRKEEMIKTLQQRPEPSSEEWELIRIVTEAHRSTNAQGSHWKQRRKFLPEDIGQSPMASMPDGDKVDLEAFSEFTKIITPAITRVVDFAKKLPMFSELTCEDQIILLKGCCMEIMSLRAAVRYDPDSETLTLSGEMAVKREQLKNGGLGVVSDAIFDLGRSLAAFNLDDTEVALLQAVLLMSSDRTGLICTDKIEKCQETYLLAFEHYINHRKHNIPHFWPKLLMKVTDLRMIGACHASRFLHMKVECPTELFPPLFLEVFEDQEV
Procedure, shortened: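 Reporter transcript induction, measured by RT-PCR with 6-FAM labelling and capillary electrophoresis, 24 hr after dosing transiently transfected HepG2 cells expressing a frog TRa-GAL4 fusion; medium contained 3 nM 6-alpha-fluorotestosterone; increase over DMSO scored.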

[4] = target: human Thyroid hormone Receptor alpha (TRa), THRA (gene 7067) (UniProt P10827); experiment: ATG_hTRa_XSP1: Attagene TRANS-FACTORIAL Multi-Species (XSP1) HepG2 Assay for human Thyroid hormone Receptor alpha (TRa) (AID 2283805)
Procedure, shortened: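 Reporter transcripts from the human TRa-Gal4 TRANS unit quantified by RT-PCR, fluorescent labeling and capillary electrophoresis after 24 hours of chemical exposure in transfected HepG2 cells; medium contains 3 nM 6-alpha-fluorotestosterone. Positive direction fit against DMSO.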

[5] = system: turtle Thyroid Hormone Receptor, alpha (TRa), gene 101949057; experiment: ATG_trTRa_XSP1: Attagene TRANS-FACTORIAL Multi-Species (XSP1) HepG2 Assay for turtle Thyroid Hormone Receptor, alpha (TRa) (AID 2283806)
Procedure, shortened: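 After 24 h chemical exposure, reporter transcripts were measured by RT-PCR with fluorescent primer extension, HpaI digestion and capillary electrophoresis. Cells were transiently transfected HepG2 expressing exogenous NR-Gal4 chimeras; medium contained 3 nM 6-alpha-fluorotestosterone; fitted upward relative to DMSO.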

[6] = target: zebrafish Thyroid Hormone Receptor alpha (TRa), thraa (gene 30670) (UniProt Q98867); experiment: ATG_zfTRa_XSP1: Attagene TRANS-FACTORIAL Multi-Species (XSP1) HepG2 Assay for zebrafish Thyroid Hormone Receptor alpha (TRa) (AID 2283807)
Chain of zebrafish Thyroid Hormone Receptor alpha (TRa), thraa (gene 30670) (Q98867 whole entry, looked up, the tested form may be a part): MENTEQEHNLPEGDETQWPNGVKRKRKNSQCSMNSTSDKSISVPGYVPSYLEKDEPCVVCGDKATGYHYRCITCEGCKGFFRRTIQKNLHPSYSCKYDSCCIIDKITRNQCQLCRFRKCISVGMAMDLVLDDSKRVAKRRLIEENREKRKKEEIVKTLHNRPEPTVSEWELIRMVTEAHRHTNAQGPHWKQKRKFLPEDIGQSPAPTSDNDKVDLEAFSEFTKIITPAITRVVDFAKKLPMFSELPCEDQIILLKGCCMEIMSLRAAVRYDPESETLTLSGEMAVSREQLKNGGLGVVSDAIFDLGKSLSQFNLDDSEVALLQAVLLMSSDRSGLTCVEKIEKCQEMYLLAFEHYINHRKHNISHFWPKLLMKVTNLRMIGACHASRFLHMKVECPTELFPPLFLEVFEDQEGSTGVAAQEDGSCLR
Procedure, shortened: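 Reporter transcripts driven by a chimeric zebrafish TRa–Gal4 protein were measured by RT-PCR with fluorescent labelling and capillary electrophoresis. These came from transiently transfected HepG2 cells after 24 h chemical exposure, with 3 nM 6-alpha-fluorotestosterone added; baseline was DMSO.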

[7] = target: human Thyroid hormone Receptor beta (TRb), THRB (gene 7068) (UniProt P10828); experiment: ATG_hTRb_XSP1: Attagene TRANS-FACTORIAL Multi-Species (XSP1) HepG2 Assay for human Thyroid hormone Receptor beta (TRb) (AID 2283808)
Procedure, shortened: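 Readout is reporter mRNA induction measured by RT-PCR, fluorescent labelling and capillary electrophoresis, fitted upward relative to DMSO. Transiently transfected human HepG2 cells expressing NR-Gal4 chimeras were dosed for 24 h, medium containing 3 nM 6-alpha-fluorotestosterone.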

[8] = target: zebrafish Thyroid Hormone Receptor beta (TRb), thrb (gene 30607) (UniProt Q9PVE4); experiment: ATG_zfTRb_XSP1: Attagene TRANS-FACTORIAL Multi-Species (XSP1) HepG2 Assay for zebrafish Thyroid Hormone Receptor beta (TRb) (AID 2283809)
Chain of zebrafish Thyroid Hormone Receptor beta (TRb), thrb (gene 30607) (Q9PVE4 whole entry, looked up, the tested form may be a part): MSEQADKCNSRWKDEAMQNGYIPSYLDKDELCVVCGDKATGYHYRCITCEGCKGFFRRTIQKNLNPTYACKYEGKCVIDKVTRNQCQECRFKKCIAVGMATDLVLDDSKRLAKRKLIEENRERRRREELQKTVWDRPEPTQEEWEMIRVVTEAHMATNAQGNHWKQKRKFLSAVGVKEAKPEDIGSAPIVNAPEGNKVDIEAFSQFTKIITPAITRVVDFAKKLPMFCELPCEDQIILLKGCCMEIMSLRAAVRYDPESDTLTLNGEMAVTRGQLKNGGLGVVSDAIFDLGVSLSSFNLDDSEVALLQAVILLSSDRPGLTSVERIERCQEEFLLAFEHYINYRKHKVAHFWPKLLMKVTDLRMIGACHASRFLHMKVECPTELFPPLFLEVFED
Procedure, shortened: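 HepG2 cells transiently transfected with multiplexed GAL4-UAS reporter units expressing chimeric zebrafish TRb–Gal4. Dosed 24 h with 3 nM 6-alpha-fluorotestosterone present; reporter mRNA measured by RT-PCR, HpaI digestion and capillary electrophoresis; gain of signal versus DMSO.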

[9] = ATG_XTT_Cytotoxicity_XSP1: Cytotoxicity Assessment in the Attagene TRANS-FACTORIAL Multi-Species (XSP1) HepG2 Assay (AID 2283810)
Procedure, shortened: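 XTT viability readout taken at 24 hours post-dosing in HepG2 liver cells co-treated with 3 nM 6-alpha-fluorotestosterone. Signal loss relative to DMSO controls reflects cytotoxicity.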

[10] = ATG_M_06_XSP2: Attagene TRANS-FACTORIAL Multi-Species (XSP2) HepG2 Assay for M06 Transcription Factor (Internal Marker) (AID 2283811);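 also: hits are increases in signal above the DMSO baseline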
Procedure, shortened: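 Internal-marker reporter transcript, quantified by RT-PCR, 6-FAM labelling, HpaI digestion and capillary electrophoresis, 24 hours after dosing transfected HepG2 cells with 3 nM 6-alpha-fluorotestosterone and 1.5 nM norgestrel present; DMSO baseline.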

[11] = target: GAL4 Transcription Factor (Internal Marker), GAL4 (gene 855828) (UniProt P04386); experiment: ATG_GAL4_XSP2: Attagene TRANS-FACTORIAL Multi-Species (XSP2) HepG2 Assay for GAL4 Transcription Factor (Internal Marker) (AID 2283814);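 also: GAL4 reporter mRNA background control in MRTU transfected cells not a receptor target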
Chain of GAL4 Transcription Factor (Internal Marker), GAL4 (gene 855828) (P04386 whole entry, looked up, the tested form may be a part): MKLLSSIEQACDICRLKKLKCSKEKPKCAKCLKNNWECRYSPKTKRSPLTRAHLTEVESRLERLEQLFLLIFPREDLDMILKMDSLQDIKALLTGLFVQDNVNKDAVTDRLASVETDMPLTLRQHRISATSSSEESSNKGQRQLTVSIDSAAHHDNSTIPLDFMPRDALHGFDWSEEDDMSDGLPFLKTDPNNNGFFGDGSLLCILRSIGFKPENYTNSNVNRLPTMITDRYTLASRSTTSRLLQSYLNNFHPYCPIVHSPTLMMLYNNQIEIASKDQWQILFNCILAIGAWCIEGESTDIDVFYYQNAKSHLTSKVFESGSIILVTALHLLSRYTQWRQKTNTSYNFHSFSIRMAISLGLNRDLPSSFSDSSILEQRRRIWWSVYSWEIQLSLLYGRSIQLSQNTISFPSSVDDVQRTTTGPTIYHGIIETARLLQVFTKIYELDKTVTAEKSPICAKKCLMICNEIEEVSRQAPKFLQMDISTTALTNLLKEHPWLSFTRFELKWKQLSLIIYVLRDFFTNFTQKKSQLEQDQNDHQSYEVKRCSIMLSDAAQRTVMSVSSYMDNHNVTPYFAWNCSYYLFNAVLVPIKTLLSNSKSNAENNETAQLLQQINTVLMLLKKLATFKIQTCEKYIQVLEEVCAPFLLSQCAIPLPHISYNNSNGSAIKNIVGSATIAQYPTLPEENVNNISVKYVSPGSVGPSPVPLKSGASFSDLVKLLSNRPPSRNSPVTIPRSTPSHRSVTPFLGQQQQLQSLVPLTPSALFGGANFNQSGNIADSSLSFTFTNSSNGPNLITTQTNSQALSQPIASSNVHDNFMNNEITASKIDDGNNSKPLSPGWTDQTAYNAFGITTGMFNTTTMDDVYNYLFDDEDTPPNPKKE
Procedure, shortened: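 Background-control readout: gain-of-signal fitted against DMSO. After 24 h exposure of transfected HepG2 (MRTU, GAL4-UAS reporters; 3 nM 6-alpha-fluorotestosterone, 1.5 nM norgestrel present), transcripts quantified by RT-PCR and capillary electrophoresis fluorescence.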

[12] = target: zebrafish Estrogen Receptor (ER1), esr1 (gene 259252) (UniProt P57717); experiment: ATG_zfER1_XSP2: Attagene TRANS-FACTORIAL Multi-Species (XSP2) HepG2 Assay for zebrafish Estrogen Receptor (ER1) (AID 2283816)
Chain of zebrafish Estrogen Receptor (ER1), esr1 (gene 259252) (P57717 whole entry, looked up, the tested form may be a part): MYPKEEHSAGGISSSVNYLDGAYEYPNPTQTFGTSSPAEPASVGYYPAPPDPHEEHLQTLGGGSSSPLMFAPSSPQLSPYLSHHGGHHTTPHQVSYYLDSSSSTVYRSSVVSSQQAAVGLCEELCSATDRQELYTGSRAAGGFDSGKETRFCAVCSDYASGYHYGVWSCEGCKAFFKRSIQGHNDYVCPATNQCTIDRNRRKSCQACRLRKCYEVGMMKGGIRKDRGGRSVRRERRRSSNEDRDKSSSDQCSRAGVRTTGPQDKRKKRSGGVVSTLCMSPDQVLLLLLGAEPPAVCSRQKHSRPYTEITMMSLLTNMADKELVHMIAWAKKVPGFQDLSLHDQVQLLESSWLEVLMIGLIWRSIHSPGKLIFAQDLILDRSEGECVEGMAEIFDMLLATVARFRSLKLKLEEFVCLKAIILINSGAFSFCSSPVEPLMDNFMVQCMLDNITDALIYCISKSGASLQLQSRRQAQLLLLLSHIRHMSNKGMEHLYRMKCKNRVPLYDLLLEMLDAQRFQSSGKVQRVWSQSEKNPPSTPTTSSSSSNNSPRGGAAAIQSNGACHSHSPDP
Procedure, shortened: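 After 24 h compound exposure, RNA from transfected HepG2 cells was reverse-transcribed and reporter transcripts resolved by capillary electrophoresis. The TRANS format reads exogenous zebrafish ER1-Gal4 chimera activity on GAL4-UAS elements; gain of signal against DMSO.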

[13] = system: zebrafish Estrogen Receptor (ER2a), gene 317734; experiment: ATG_zfER2a_XSP2: Attagene TRANS-FACTORIAL Multi-Species (XSP2) HepG2 Assay for zebrafish Estrogen Receptor (ER2a) (AID 2283818);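 also: hits raise reporter mRNA so AC50 reflects activation of zebrafish ER2a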
Procedure, shortened: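 Multiplexed trans-reporter readout: RT-PCR then capillary electrophoresis of reporter transcripts after 24 h compound treatment. Human HepG2 carries transfected zebrafish ER2a-Gal4 chimera; 3 nM 6-alpha-fluorotestosterone plus 1.5 nM norgestrel present. Induction scored against DMSO.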

[14] = target: human Androgen Receptor (AR), AR (gene 367) (UniProt P10275); experiment: ATG_hAR_XSP2: Attagene TRANS-FACTORIAL Multi-Species (XSP2) HepG2 Assay for human Androgen Receptor (AR) (AID 2283820)
Procedure, shortened: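 Reporter transcripts were measured by RT-PCR and capillary electrophoresis 24 h post-dosing, with gain of signal fitted against DMSO. Transiently transfected HepG2 cells expressed chimeric NR-Gal4 on GAL4-UAS reporters, with AR stimulated by 3 nM 6-alpha-fluorotestosterone and 1.5 nM norgestrel.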

[15] = system: zebrafish Estrogen Receptor (ER2b), gene 317733; experiment: ATG_zfER2b_XSP2: Attagene TRANS-FACTORIAL Multi-Species (XSP2) HepG2 Assay for zebrafish Estrogen Receptor (ER2b) (AID 2283823);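 also: fitted upward as reporter gain over DMSO so potency reflects activation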
Procedure, shortened: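 Transfect HepG2 with GAL4-UAS reporter constructs; dose chemicals, 24 h; isolate RNA, RT-PCR, FAM-label, HpaI digest; capillary electrophoresis. Gain-of-signal vs DMSO.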

[16] = system: turtle Estrogen Receptor (ERa), gene 101933533; experiment: ATG_trERa_XSP2: Attagene TRANS-FACTORIAL Multi-Species (XSP2) HepG2 Assay for turtle Estrogen Receptor (ERa) (AID 2283812);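 also: actives raise reporter signal above DMSO so AC50 reflects agonist activity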
Procedure, shortened: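 Readout is reporter mRNA quantified by RT-PCR with capillary electrophoresis after 24 h compound exposure, increase relative to DMSO. Uses transiently transfected human HepG2 liver cells carrying a chimeric turtle ERa-Gal4 receptor driving GAL4-UAS reporters.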

[17] = target: Estrogen receptor beta (Homo sapiens) (UniProt Q92731); experiment: ATG_hERb_XSP2: Attagene TRANS-FACTORIAL Multi-Species (XSP2) HepG2 Assay for human Estrogen Receptor (ERb) (AID 2283813);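 also: actives raise reporter mRNA above DMSO so AC50 reflects agonist induction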
Chain of Estrogen receptor beta (Homo sapiens) (Q92731 whole entry, looked up, the tested form may be a part): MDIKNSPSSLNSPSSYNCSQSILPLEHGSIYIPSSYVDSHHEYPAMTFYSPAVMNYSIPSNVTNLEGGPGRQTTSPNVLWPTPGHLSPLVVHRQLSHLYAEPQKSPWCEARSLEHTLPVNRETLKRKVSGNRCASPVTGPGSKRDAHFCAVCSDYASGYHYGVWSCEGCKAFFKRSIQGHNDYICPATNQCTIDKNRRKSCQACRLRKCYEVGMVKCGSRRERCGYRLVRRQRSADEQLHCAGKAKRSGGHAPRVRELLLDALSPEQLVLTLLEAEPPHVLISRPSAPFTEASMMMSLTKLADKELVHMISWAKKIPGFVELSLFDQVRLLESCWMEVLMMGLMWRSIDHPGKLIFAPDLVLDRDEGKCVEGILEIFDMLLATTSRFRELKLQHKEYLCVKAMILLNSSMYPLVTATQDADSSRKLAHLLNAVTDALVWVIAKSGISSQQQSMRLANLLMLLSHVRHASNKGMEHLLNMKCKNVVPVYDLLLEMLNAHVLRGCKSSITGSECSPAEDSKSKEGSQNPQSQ
Procedure, shortened: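 Transient TRANS reporter system in HepG2: after 24 h of chemical, RNA is reverse-transcribed, reporter cDNA amplified, FAM-labelled and sized by capillary electrophoresis. Induction of the human ERb-Gal4 reporter is measured relative to DMSO.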

[18] = target: chicken Estrogen Receptor (ERa), ESR1 (gene 396099) (UniProt P06212); experiment: ATG_chERa_XSP2: Attagene TRANS-FACTORIAL Multi-Species (XSP2) HepG2 Assay for chicken Estrogen Receptor (ERa) (AID 2283817);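 also: actives raise reporter signal above DMSO so AC50 reflects ER activation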
Chain of chicken Estrogen Receptor (ERa), ESR1 (gene 396099) (P06212 whole entry, looked up, the tested form may be a part): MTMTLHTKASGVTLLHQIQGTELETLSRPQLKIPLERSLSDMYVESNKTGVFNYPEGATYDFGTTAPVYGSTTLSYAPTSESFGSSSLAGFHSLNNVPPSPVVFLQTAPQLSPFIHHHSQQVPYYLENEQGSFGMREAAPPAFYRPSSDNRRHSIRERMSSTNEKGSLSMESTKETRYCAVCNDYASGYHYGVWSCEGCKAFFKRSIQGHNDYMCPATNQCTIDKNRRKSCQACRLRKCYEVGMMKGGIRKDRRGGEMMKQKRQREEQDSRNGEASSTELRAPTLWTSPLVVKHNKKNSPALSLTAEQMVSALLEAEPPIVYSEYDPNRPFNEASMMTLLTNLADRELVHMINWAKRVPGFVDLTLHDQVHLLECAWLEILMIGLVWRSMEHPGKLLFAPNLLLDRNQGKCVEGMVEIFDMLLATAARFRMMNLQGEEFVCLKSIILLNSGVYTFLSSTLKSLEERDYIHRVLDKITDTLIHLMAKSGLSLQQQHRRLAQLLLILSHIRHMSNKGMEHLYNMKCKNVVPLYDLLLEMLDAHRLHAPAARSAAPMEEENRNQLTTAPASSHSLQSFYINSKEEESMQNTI
Procedure, shortened: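 Reporter mRNA induction read by RT-PCR, fluorescent labelling and capillary electrophoresis after 24 h exposure; positive-direction fit against DMSO baseline. HepG2 cells transfected with multiplexed GAL4-UAS units including chicken ERa chimera; medium contained 3 nM 6-alpha-fluorotestosterone plus 1.5 nM norgestrel.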

[19] = system: frog Estrogen Receptor (ER), gene 398734; experiment: ATG_frER1_XSP2: Attagene TRANS-FACTORIAL Multi-Species (XSP2) HepG2 Assay for frog Estrogen Receptor (ER) (AID 2283821);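 also: hits raise reporter mRNA above DMSO baseline so potency means agonist or activator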
Procedure, shortened: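 HepG2 cells transiently transfected with multiplexed GAL4-UAS reporter units expressing chimeric NR-Gal4 proteins (TRANS format) were dosed for 24 h. Reporter mRNA was quantified by RT-PCR, FAM primer extension, HpaI digestion and capillary electrophoresis; gain of signal relative to DMSO.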

[20] = ATG_M_19_XSP2: Attagene TRANS-FACTORIAL Multi-Species (XSP2) HepG2 Assay for M32 Transcription Factor (Internal Marker) (AID 2283822)
Procedure, shortened: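 Internal background marker in a multi-species nuclear receptor TRANS panel: transfected HepG2 cells exposed 24 h, with 3 nM 6-alpha-fluorotestosterone and 1.5 nM norgestrel present. Readout is RT-PCR of reporter transcripts resolved by capillary electrophoresis, gain-of-signal versus DMSO.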

Measured: AC50

CCN(CC)CCOc1ccc(C(=C(Cl)c2ccccc2)c2ccccc2)cc1
active: [3] 945 nM | [4] 1930 nM | [5] 1130 nM | [6] 2960 nM | [7] 2020 nM | [8] 1570 nM | [9] 31400 nM
not listed: [16] | [17] | [18] | [19] | [20]
inactive: all other assays above

Cc1c(C)c2c(c(C)c1O)CCC(C)(COc1ccc(CC3SC(=O)NC3=O)cc1)O2 (stereo not given)
inactive: [10] | [16] | [17] | [12] | [18] | [19] | [15]

CC(=O)O[C@]1(C(C)=O)CC[C@H]2[C@@H]3C=C(Cl)C4=CC(=O)[C@@H]5C[C@@H]5[C@]4(C)[C@H]3CC[C@@]21C
active: [1] 20200 nM | [2] 347 nM | [15] 26 µM
not listed: [4] | [11] | [14] | [16] | [17] | [18] | [20]
inactive: all other assays above

CC(=O)[C@@]1(O)CC[C@H]2[C@@H]3CCC4=CC(=O)CC[C@]4(C)[C@H]3CC[C@@]21C
active: [16] 37.4 µM and 11.9 µM | [17] 100000 nM | [18] 38.3 µM and 14.9 µM | [13] 65.6 µM and 13.5 µM | [19] 34.1 µM and 27.4 µM | [15] 87.6 µM and 58.2 µM
inactive: [17] | [11] | [12] | [20]

Source: PubChem BioAssay (EPA / NIEHS)
